Sampled rows, rich in hits. Any-hit rate of the full collection: about 0.5%.
E coli growth-1: blocks Escherichia coli growth | OD600, 23 h; hits give low values | OD600 absorbance (test concentration not listed) | 330,000 tested, 0.21% active;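 active means OD600 absorbance below the run mean of sample wells minus 3.6 SD, in any replicate, cut at about 0.56 in these data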
E coli growth-2: counter-screen for AddAB inhibitors: E. coli growth inhibition. inhibition, % at 11.9 µM. 330,000 tested, 0.27% active. E. coli V3065 growth, OD600 absorbance, 18 h;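 active means inhibition above the campaign's mean inhibition across all tested compounds plus 3 SD, cut at about 9.9% in these data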;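 further: uninfected addAB+ strain grown without phage in ampicillin broth; 0% = DMSO wells and 100% = ciprofloxacin 0.95 µg/ml wells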
Tat transport: blocks Tat-dependent protein export in E. coli; E. coli MC4100 TorA-mCherry Tat export, fluorescence; inhibition, % at 10 µM; AID 488895; 340,000 tested, 0.036% active;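 active means mean replicate inhibition at least 50% and at least half of replicates individually reaching 50%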;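 further: exported cargo escapes ClpAP degradation while cytoplasmic cargo is degraded and loses fluorescence; 0% = median of neutral control wells and 100% = median of NaSCN control wells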
AddAB inh: less growth of phage-infected E. coli with AddAB | AID 435030 | E. coli expressing H. pylori AddAB, absorbance growth | 330,000 tested, 0.29% active | inhibition, % at 11.9 µM; in the data active means inhibition above about 12%;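 further: 0% = vehicle wells of infected cells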
phage Ecoli inh: E. coli growth loss with phage present; growth absorbance; AID 651602; 360,000 tested, 0.26% active; inhibition, % at 11.9 µM; in the data active means inhibition above about 11%
* hit, by the source's call; ! = a repeat was not active.

What do the screens show for `Cc1ccc(NS(=O)(=O)c2ccc(OCC(=O)NCc3ccco3)cc2)cc1`?
E coli growth-1: 0.752; E coli growth-2: 13.4*; Tat transport: -1.5; AddAB inh: 9.7; phage Ecoli inh: 3.2

How did CCCCCC1CN(CCCC)C(=O)C1CC(=O)NCc1ccc(OC)cc1 (centres undefined) do in these assays?
E coli growth-1: 0.694

Results for COc1ccc(/C=C/C(O)=C(\C#N)c2nnc(N3CCOCC3)n2-c2ccccc2)cc1OC ?
E coli growth-1: 0.426*; E coli growth-2: -1.4; Tat transport: -6.7; AddAB inh: 1.1; phage Ecoli inh: 0.5

What do the screens show for `O=C(O)C1=CC(c2ccc3c(c2)OCO3)CC(OCCCCO)O1` (centres undefined)?
E coli growth-1: 0.642

Results for CCCCCCCCC=CCCCCCCCC(=O)NCCc1ccc(O)c(O)c1 ?
E coli growth-1: 0.645

Results for NC(=O)c1ccc(N=Cc2ccc([N+](=O)[O-])s2)cc1 ?
E coli growth-1: 0.347*; E coli growth-2: 2.6; Tat transport: -1.9; AddAB inh: 7.9; phage Ecoli inh: 5.7

How did NS(=O)(=O)c1ccc(NNC(=O)c2ccccc2)cc1 do in these assays?
E coli growth-1: 0.629; E coli growth-2: 0.6; Tat transport: -6.9; AddAB inh: 1.3; phage Ecoli inh: 1.9

Results for COC(=O)c1ccc(C23CC4(C2)C(CN(Cc2ccc(C(F)(F)F)cc2)C4c2ccccc2)C3c2ccc(Cl)nc2)cc1 (centres undefined) ?
E coli growth-1: 0.718

What do the screens show for `NCCOc1ccc(C23CC4CC(CC(C4)C2)C3)cc1`?
E coli growth-1: 0.474*; E coli growth-2: 0.3; Tat transport: 7.9; AddAB inh: -1.9; phage Ecoli inh: 3.8

Results for Cc1ccc(Nc2cc(C)c3c(O)cccc3n2)cc1C ?
E coli growth-1: 0.503*; E coli growth-2: 1.6; Tat transport: 7.5; AddAB inh: 3.9; phage Ecoli inh: 1.2

How did CC1CCN(C(=O)c2ccc(S(=O)(=O)N3CCCC3)cc2)CC1 do in these assays?
E coli growth-1: 0.677; E coli growth-2: -0.7; Tat transport: 54.5*; AddAB inh: 3.7; phage Ecoli inh: 3.3

How did Cc1c(NC(=O)COc2ccc3ccccc3c2)c(=O)n(-c2ccccc2)n1C do in these assays?
E coli growth-1: 0.521*; E coli growth-2: 2.3; AddAB inh: 1.6; phage Ecoli inh: 1.6

How did C(=Cn1nnc2ccccc21)c1ccccn1 do in these assays?
E coli growth-1: 0.618

What do the screens show for `CCCCCCCCCn1c2c(c(=N)c3c1CCC3)CCCC2`?
E coli growth-1: 0.43*; Tat transport: 29.6

Results for c1ccc(CNc2nc(NCc3ccccc3)c3ccccc3n2)cc1 ?
E coli growth-1: 0.439*; E coli growth-2: 1.0; Tat transport: -2.6; AddAB inh: 6.3

How did Cc1nnc(SCC2=C(C(=O)O)N3C(=O)C(NC(=O)Cn4ncc(Cl)c4C)C3SC2)s1 (centres undefined) do in these assays?
E coli growth-1: 0.438*; E coli growth-2: 0.5; Tat transport: 6.8; AddAB inh: -1.0; phage Ecoli inh: 4.0

What do the screens show for `CCN1C(=O)C2C(c3ccc(C)cc3)N3C(=O)N(c4ccc(C(F)(F)F)cc4)C(=O)[C@@]3(Cc3ccccc3)C2C1=O` (some centres undefined)?
E coli growth-1: 0.659

What do the screens show for `CC(C)C[C@@H]1CN=C(N)N1C[C@@H]1CCCN1C[C@@H](C(C)C)N1C[C@@H](Cc2ccccc2)N(CCc2ccc(Cl)c(Cl)c2)C1=N`?
E coli growth-1: 0.07*; E coli growth-2: -1.1; Tat transport: 7.8; AddAB inh: 0.7; phage Ecoli inh: 2.6

How did Cc1ccc(/C=C2/Sc3ccccc3N(CC(=O)NCC3CCCO3)C2=O)cc1 (centres undefined) do in these assays?
E coli growth-1: 0.68; E coli growth-2: -1.3; Tat transport: 4.4; AddAB inh: 1.9

How did CC[n+]1c(/C=C/c2ccc(N(C)C)cc2)ccc2ccccc21 do in these assays?
E coli growth-1: 0.469*; E coli growth-2: 1.7; Tat transport: -369.9; AddAB inh: 4.3; phage Ecoli inh: 3.9

Results for COP(=O)(C=Cc1ccccc1)C(O)c1ccc(F)cc1 (centres undefined) ?
E coli growth-1: 0.693

Results for OC(c1cc(-c2ccc(C(F)(F)F)cc2)nc(C(F)(F)F)c1)C1CCCCN1 (centres undefined) ?
E coli growth-1: 0.494*; E coli growth-2: 6.2; Tat transport: 12.3; AddAB inh: 3.2; phage Ecoli inh: 7.4

How did C#CCOCCOCCOCCNc1nc(N2CCN(C(=O)CCCCCCCCCCNC(=O)C(CCCCN)n3cc(CCO)nn3)CC2)nc(N2CCN(C(=O)CCCCCCCCCCNC(=O)C(CCCCN)n3cc(CCCC(=O)O)nn3)CC2)n1 (centres undefined) do in these assays?
E coli growth-1: 0.608

How did COC(CC=CC(O)COCc1ccccc1)OC (centres undefined) do in these assays?
E coli growth-1: 0.66

How did CC(=O)Nc1cccc(C(=O)/C=C/c2ccc(/C=C/C(=O)c3cccc(NC(C)=O)c3)cc2)c1 do in these assays?
E coli growth-2: 2.9; AddAB inh: 3.2; phage Ecoli inh: 1.4

What do the screens show for `C/C(=N\Nc1ncnc2sc(C)c(C)c12)c1ccccn1`?
E coli growth-2: 14.3*; Tat transport: 20.2; AddAB inh: 11.3; phage Ecoli inh: 5.7

How did CCOc1ccc(NC(=O)C2CCCN(S(=O)(=O)c3cnc[nH]3)C2)cc1 (centres undefined) do in these assays?
E coli growth-1: 0.688; E coli growth-2: 0.3; Tat transport: -2.2; AddAB inh: 0.0

What do the screens show for `Cc1cc(C=C2NC(=O)NC2=O)c(C)n1-c1sc2c(c1C#N)CCCC2`?
E coli growth-1: 0.692

Results for C#CCOCCOCCOCCNc1nc(N2CCN(C(=O)CCCCCCCCCCNC(=O)Cn3cc(CCCCCN)nn3)CC2)nc(N2CCN(C(=O)CCCCCCCCCCNC(=O)C(CO)n3cc(CCCCCN)nn3)CC2)n1 (centres undefined) ?
E coli growth-1: 0.618

How did C=CCSC(=S)NC1CCS(=O)(=O)C1 (centres undefined) do in these assays?
E coli growth-1: 0.502*; E coli growth-2: -1.9; Tat transport: -21.5; AddAB inh: 3.7; phage Ecoli inh: 2.7

What do the screens show for `COCCCNC(=O)CSc1ccsc1[N+](=O)[O-]`?
E coli growth-1: 0.686; E coli growth-2: 11.2*; Tat transport: -2.9; AddAB inh: 11.6; phage Ecoli inh: 5.6

What do the screens show for `Cc1ccc(C(=O)NN=Cc2ccc([N+](=O)[O-])o2)cn1`?
E coli growth-1: 0.438*

How did O=C(NNC(=O)c1cc(Br)ccc1Cl)c1csc(N2CCOCC2)n1 do in these assays?
E coli growth-1: 0.726; E coli growth-2: -2.6; Tat transport: 4.9; AddAB inh: 3.0; phage Ecoli inh: -0.6

What do the screens show for `Cc1ccc(S(=O)(=O)N2CCC(C(=O)NNC(=O)c3ccccc3O)CC2)cc1`?
E coli growth-1: 0.735; E coli growth-2: 5.6; Tat transport: -2.0; AddAB inh: 10.2; phage Ecoli inh: 9.2

Results for COc1ccc(C(=O)NC(=S)NNC(=O)c2ccco2)cc1 ?
E coli growth-1: 0.644; E coli growth-2: -4.2; Tat transport: -1.2; AddAB inh: 0.4; phage Ecoli inh: -5.5

How did CN(C)S(=O)(=O)c1cccc(NC(=S)N/N=C/c2ccc(O)c(O)c2O)c1 do in these assays?
Tat transport: 6.6; phage Ecoli inh: 10.9*
